Our source for the Percent Effect values is ChEMBL document CHEMBL3988442, “University of Dundee, Small-Polar-MMV Screening Library” (2021).

The whole screen tested about 69,000 compounds, of which about 420 (0.61%) showed an effect of 50% or more. For the sample, strong results were picked, then their nearest neighbours and some compounds at random.

The test addresses T1, Histidine--tRNA ligase (Leishmania infantum) (UniProt A4I591).
T1 sequence (whole entry): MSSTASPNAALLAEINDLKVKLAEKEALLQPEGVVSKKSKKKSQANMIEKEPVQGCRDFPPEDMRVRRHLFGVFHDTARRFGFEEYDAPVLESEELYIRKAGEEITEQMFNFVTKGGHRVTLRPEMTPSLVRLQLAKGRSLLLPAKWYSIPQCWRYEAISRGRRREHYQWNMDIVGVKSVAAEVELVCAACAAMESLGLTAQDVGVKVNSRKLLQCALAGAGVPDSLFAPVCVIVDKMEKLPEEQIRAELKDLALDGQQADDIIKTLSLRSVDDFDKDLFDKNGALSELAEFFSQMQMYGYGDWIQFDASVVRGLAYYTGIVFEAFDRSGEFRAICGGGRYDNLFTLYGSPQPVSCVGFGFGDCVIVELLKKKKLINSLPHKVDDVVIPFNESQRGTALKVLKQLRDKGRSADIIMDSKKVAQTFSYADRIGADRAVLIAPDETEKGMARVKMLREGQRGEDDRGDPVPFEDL
As to the kind of experiment: Leishmania infantum Histidine tRNA synthetase (LdHisRS). Particulars: 30 µM. The format is functional. Also noted: scale not given: in the data most compounds retested in dose-response had high values.
For the molecule `c1coc(CN2CCO[C@H]3[C@@H](OCC4CC4)CC[C@@H]32)c1`, the Percent Effect was determined as 9.62%.
With `COc1cnc(N2CC(N3CCOCC3)C2)nc1-c1ccnn1C` the figure was 92.2%.
Turning to `CC(=O)c1c(C)nn(CC(=O)Nc2ccc(F)cc2)c1C`, the Percent Effect was 15.7%.
With `O=C([C@@H]1CCO[C@@H]2CCN(CC3CC3)C[C@H]21)N1CCCCO1` the figure was 17.9%; with `O=C(O)c1c[nH]c2cc(NS(=O)(=O)c3cccc(F)c3F)ccc12`, 36.5%; with `c1ccc2sc(N3CCN(c4ncnc5c4CCC5)CC3)nc2c1`, 14.3%.
With `Nc1nc(N2CCCC(COc3ccc(F)cc3)C2)c2nc[nH]c2n1` (stereo unspecified) the figure was 81.9%; with `Cc1cccc(COC[C@H]2CC[C@H]3[C@H](CCN3C(=O)CC3CC3)O2)n1`, 13.9%; with `CN1CCN(C(=O)c2cc(-c3ccco3)cs2)CC1`, 30%.
`Clc1ccc(C2(CNC3=NCCN3)CCCC2)cc1`: the Percent Effect was 35.7%.
Regarding `Cc1nnc([C@@H]2CCO[C@@H]3CCN(C(=O)Cc4ccccn4)C[C@@H]32)o1`, the Percent Effect came out at 15.8%.
With `O=C(Cc1ccco1)N1C[C@H]2CCC[C@@]2(COc2cccnc2)C1` the figure was 24%; with `O=C(O)C1c2nc[nH]c2CCN1Cc1ccccc1-c1ccccc1` (stereo unspecified), 28.8%.
For the molecule `FC1(F)CCN(Cc2cccnc2)CC12CCN(c1ccccn1)C2` (stereo unspecified), the Percent Effect turned out to be 19.6%.
Turning to `c1ccc(Oc2cccc(OC34CCCN(CC3)C4)c2)cc1` (stereo unspecified), the Percent Effect was 51%.
Consider `c1cncc(-c2ccc3c(c2)C2(CCNCC2)CC3)c1`, for which the Percent Effect came to -17.2%.
Under `CCCn1nc2c(cc1=O)CN(CCCS(N)(=O)=O)CC2` stands 61.9%; under `O=C(c1cccnc1-c1ccoc1)N1C[C@H]2CC[C@@H]1C2`, 1.43%; under `CN(C)C[C@H]1OC[C@@H]2CN(C(=O)NCc3cccc(F)c3)CC[C@@H]21`, 0%.
Under `C=Cc1cccc(CN2C[C@H]3CC[C@@H]2CN(Cc2c(C)noc2C)C3)c1` stands 27.4%; under `CCCn1nc2c(cc1=O)CN(Cc1nnc(C3CC3)o1)CC2`, 24.5%; under `Cn1nc(Cn2ccnc2)c2c1CN(c1nccs1)C2`, 52.6%.
Under `Cc1noc([C@H]2C[C@H]3OCC[C@H]3N(S(=O)(=O)C3CC3)C2)n1` stands 13.3%; under `O=C(NCc1cnn2cccnc12)c1cccc(CC2CCNCC2)c1`, 60%.
In the case of `O=C(CC1=CSC2=NCCN12)N1CCCC(CCc2cccc(F)c2)C1` (stereo unspecified), the Percent Effect was 28.3%.
Turning to `Cc1ccc(-n2cc(S(=O)(=O)Nc3cccc(C(=O)O)c3C)cn2)cc1`, the Percent Effect is 13%.
Take `COc1cccc(C2C3=C(COC3=O)Nc3[nH]nc(C)c32)c1OC` (stereo unspecified): the Percent Effect worked out at 16.7%.
Under `Cc1cc(N2CCC(O)CC2)nc(C)n1` stands 13.7%; under `CN(Cc1cccnc1)c1nccc(N2CCN[C@H]3CS(=O)(=O)C[C@H]32)n1`, 12.9%.
Take `O[C@]1(c2ccccn2)CC[C@@H]2CN(Cc3cccc4ncccc34)C[C@@H]21`: the Percent Effect was determined as 27.8%.
With `CNC(=O)N1CCC2(CC1)CC[C@@]1(C(=O)NC)CN(S(C)(=O)=O)C[C@@H]21` the figure was 9.72%.
